Screening results (PubChem BioAssay)
GLP-1R agonist: qHTS of GLP-1 Receptor Agonists; Glucagon-like peptide 1 receptor (Homo sapiens), P43220; Potency, µM (titrated, usually from 45.6 µM), hits mostly activators; AID 624172, 2012; HEK293 GLP-1R CRE-luciferase, luminescence, 4-6 h; cells express a hypersensitive GLP-1R form; actives 0.007% (n = 380,000)
Target sequence (P43220 whole entry, looked up): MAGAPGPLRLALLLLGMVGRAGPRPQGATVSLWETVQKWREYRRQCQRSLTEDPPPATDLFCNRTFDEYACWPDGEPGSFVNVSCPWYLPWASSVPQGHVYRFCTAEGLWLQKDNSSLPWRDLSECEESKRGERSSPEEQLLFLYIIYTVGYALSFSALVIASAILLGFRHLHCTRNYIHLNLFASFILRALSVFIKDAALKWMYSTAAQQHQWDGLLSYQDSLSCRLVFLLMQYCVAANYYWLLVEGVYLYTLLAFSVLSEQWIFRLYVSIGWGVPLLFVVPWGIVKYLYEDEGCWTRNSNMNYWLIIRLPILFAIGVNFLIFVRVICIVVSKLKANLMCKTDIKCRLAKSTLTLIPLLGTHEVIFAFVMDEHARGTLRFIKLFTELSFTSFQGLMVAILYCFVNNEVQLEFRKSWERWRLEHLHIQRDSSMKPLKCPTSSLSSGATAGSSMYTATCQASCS
GLP-1R inv ag: qHTS of GLP-1 Receptor Inverse Agonists (Inhibition Mode); Glucagon-like peptide 1 receptor (Homo sapiens), P43220; HEK293 GLP-1R CRE-luciferase, luminescence, 24 h; GLP-1R form is constitutively active; Potency, µM (highest dose often 38.3 µM), usual class: inhibitors; actives 1.6% (n = 410,000); AID 624417, 2012; further: nearly all actives have a fitted effect of over 55% in size
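Readout was luciferase luminescence, measured 12 min after detection reagent at room temperature. Beforehand, GLP-1R reporter HEK293 cells had sat 12 h, then received compounds for 24 hr at 37 deg C.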
RGS4 inh: Inhibitors of Regulator of G Protein Signaling (RGS) 4: qHTS; Transcreener GDP fluorescence polarization, RGS4-accelerated GTP hydrolysis; Potency, µM (top dose mostly 114 µM), actives largely listed as inhibitors; Regulator of G-protein signaling 4 (Homo sapiens), P49798; actives 0.039% (n = 390,000); further: nearly all actives have a fitted effect of over 75% in size
Target sequence (P49798 whole entry, looked up): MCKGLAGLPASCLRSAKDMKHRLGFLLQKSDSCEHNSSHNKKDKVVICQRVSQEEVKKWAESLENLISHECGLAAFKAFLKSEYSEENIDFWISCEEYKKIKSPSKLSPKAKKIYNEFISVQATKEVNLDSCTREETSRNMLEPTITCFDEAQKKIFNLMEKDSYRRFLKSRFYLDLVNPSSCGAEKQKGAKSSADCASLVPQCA
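MLSMR compounds (23 nl, pin-transferred) preincubated 10 min at room temperature with a 500nM (2x) first reagent, then RGS4 at 900nM (2x) plus Transcreener GDP mix added; fluorescence polarization (620/688 nm) read before and after 90 min at 30 °C.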
PTHR1 agonist: qHTS for PTHR1 Agonists: Primary Screen; Potency, µM (titrated, usually from 115 µM), usual class: activators; HEK293 GP2 PTHR1 cells, GloSensor cAMP luminescence, 1 h; Parathyroid hormone/parathyroid hormone-related peptide receptor (Homo sapiens), Q03431; actives 0.075% (n = 410,000); AID 743266, 2014; further: nearly all actives have a fitted effect of over 55% in size
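HEK-293-derived GP2 cells expressing PTHR1 and a GloSensor cAMP reporter, 3,000/well, plated overnight, given luciferin plus IBMX (each 0.5 mM as added) for 1 h at 37 °C, then compound for 1 h at 37 °C. Luminescence was read after 15 min at room temperature.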
HEK293 tox: qHTS of GLP-1 Receptor Inverse Agonists: Cytotox Screen. HEK293 cAMP-luciferase reporter cells, luminescence, 24 h. actives 0.13% (n = 410,000). Potency, µM (highest dose often 38.3 µM), most hits filed as inhibitors. AID 624418, 2012;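 further: loss of luciferase light is scored as toxicity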
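Quantitative HTS format, 1536 wells, 200 cells/uL seeded. Compounds: 23 nL, 24 h, 37 °C. Detection: luciferase reagent, luminescence at 12 min RT; decreased signal taken as cytotoxic.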
Hits are given with their value; . = inactive; ? = inconclusive; / = no result shown; ! = not confirmed by another sample; [ ] = another dose, or the depositor's remark. Most compounds without a hit are left out; they make up all but 1.7% or so of the library. The call rests on the fitted dose curve; in most records, active means well fitted curve in the direction sought with a large enough effect; inconclusive means small, poorly fitted or top-dose-only effect, or another doubt; inactive means no such curve, though single readings can be large; an effect the other way counts as inactive or inconclusive.

SMILES	GLP-1R agonist	GLP-1R inv ag	RGS4 inh	PTHR1 agonist	HEK293 tox
Cc1ccc(-n2c(C)cc(/C=N/NC(=O)CN(c3ccc(C)cc3C)S(C)(=O)=O)c2C)cc1	.	10µM	?	.	.
Cc1ccc2c(c1)N(CC(=O)Nc1ccccc1C(F)(F)F)C(=O)c1cccnc1O2	/	.	.	.	.
COc1ccc(-c2cc3nc(-c4ccccc4)cc(N4CCC(O)CC4)n3n2)cc1	.	7.9µM	.	.	?
CCCCC(F)(F)[C@@]1(O)CC[C@H]2[C@H](CC(=O)[C@@H]2CCCCCCC(=O)O)O1	.	/	/	/	/
Cc1ccc(O)c(CP(=O)(c2ccccc2)c2ccccc2)c1	.	.	.	.	.[1.53 µM]
CCSc1ncc(Cl)c(C(=O)N(Cc2ccccc2)Cc2ccco2)n1	/	10µM	.	.	.
CCOC(=O)C(=CNc1cc(Cl)c(-c2ccco2)c(Cl)c1)C(=O)OCC	.	10µM	.	.	.
CCN(CC)S(=O)(=O)c1ccc(Cl)c(NC(=S)NC(=O)C2CCCC2)c1	.	?	.	.	?
COc1ccc(-c2cc(C)no2)cc1S(=O)(=O)N1CCCN(Cc2ccc(F)cc2)C1	.	7.1µM	.	.	.
C/C(=N\NC(=O)c1ccccc1)c1ccccc1Br	.	?	.	.	5.01µM
CN(C1CCCCC1)S(=O)(=O)c1ccc(NC(=O)c2ccc(Br)o2)cc1	.	7.1µM	.	.	.
Cc1ccc(NC(=O)C(NC2CCCc3ccccc32)c2ccccc2)c([N+](=O)[O-])c1 (stereo not given)	.	4µM	.	.	.
COc1ccc(CCNC(=O)COc2ccc(N(C)S(=O)(=O)c3ccc(C)cc3)cc2)cc1	.	.	.	.	.
CCOc1ccc(C(=O)Nc2cc(C)ccn2)cc1	.	3.98µM	?	.	.
Cc1c(C(=O)NCc2cccc(C(F)(F)F)c2)sc(=O)n1Cc1ccccc1F	.	?	/	.	.
CCn1c2ccccc2c2cc(CN3CCN(Cc4ccc(OC)c(OC)c4)CC3)ccc21	/	?	.	.	.
O=C(Cn1cnc2c(NCc3ccccc3)ncnc21)N1CCN(c2ccccn2)CC1	.	.	.	.	.
COc1cc(-c2nc(-c3ccccc3)c(-c3ccc(Br)cc3)[nH]2)cc(OC)c1O	/	11µM	.	.	.
c1ccc2c(c1)CC/C2=N/Nc1nc2ccccc2[nH]1	.	?	.	.	3.55µM
Cc1ccc(NS(=O)(=O)c2ccc(-n3cccn3)cc2)c(C)c1	.	10µM	.	.	.
CC(C)(C)c1cc(C(=S)N2CCCC2)cc(C(C)(C)C)c1O	.	8.91µM	.	.	.
COc1ccc(C(=O)NC(Nc2ccccc2)C(Cl)(Cl)Cl)cc1 (stereo not given)	.	7.1µM	.	.	.
Cc1cc(Cl)ccc1OCC(=O)NNC(=O)c1ccc(=O)[nH]c1	.	.	.	.	.
COc1ccccc1CNCc1cc(Br)ccc1OC	.	6.31µM	.	.	.
O=C(CCc1ccc(O)cc1)c1c(O)cc(O)cc1O	.	.	18.9µM!	.	.
SMILES	GLP-1R agonist	GLP-1R inv ag	RGS4 inh	PTHR1 agonist	HEK293 tox
COc1cc(/C=C/C(=O)c2ccc3c(c2)OCO3)cc(Cl)c1O	.	11.2µM	?	.	.
CSc1nc(N)c2ncn([C@@H]3O[C@H](COP(=O)(O)OP(=O)(O)OP(=O)(O)O)[C@@H](O)[C@H]3O)c2n1	/	/	12µM!	/	/
COc1ccc(S(=O)(=O)N(CC(=O)Nc2cccc(C(F)(F)F)c2)c2ccc(C)cc2)cc1	.	10µM	.	.	.
C[C@](N)(Cc1ccc(O)c(O)c1)C(=O)O	.	.	26.7µM!	.	.
CC(C)c1ccc(NC(=O)c2cc(S(=O)(=O)NCc3ccccc3Cl)ccc2F)cc1	/	6.3µM	.	.	?
O=[N+]([O-])c1ccc2cc[nH]c2c1	.	.	.	.	.
O=C(c1cc2sccc2n1Cc1ccccc1)N1CCCc2ccccc21	.	10µM	.	.	.
CN1/C(=C\C(=O)CSc2nnc(N)s2)C(C)(C)c2ccccc21	.	.	.	.	.
O=C(N[C@@H]1CCC(=O)N(CC[C@H](Sc2ccc(Br)cc2)c2ccccc2)CC1)OCc1ccccc1	.	?	.	.	.
CCN1C(=O)[C@H]2[C@@H](c3ccc(-c4ccc5c(c4)OCO5)cc3)N[C@@](Cc3ccccc3)(C(=O)OC)[C@H]2C1=O	.	.	.	.	.
COC(=O)c1ccc(/C=C2/SC(=S)N(CCCC(=O)Nc3ccc(O)cc3)C2=O)cc1	.	7.9µM	.	.	?
COC(=O)C(C(=O)OC)c1ccccc1NS(=O)(=O)c1c(C)cc(C)cc1C	/	?	/	.	.
O=C1Nc2ccc(Br)cc2/C1=C/C1CC=CCC1 (stereo not given)	.	4.47µM	.	.	.
CCC(C(=O)NCCC1=CCCCC1)n1nc(C)c2c(C)n(-c3ccccc3)nc2c1=O (stereo not given)	.	?	.[11.4 µM]	.	.
CCCCCCn1ccc(=N)cc1	.	?	.	.	.
C[C@@H]1CN([C@H](C)CO)C(=O)CCCn2cc(nn2)CO[C@H]1CN(C)C(=O)c1cc(-c2ccccc2)on1	.	.	/	.	.
O=C(NNC1=C(C(=O)C(F)(F)F)CCC1)c1cccc(Cl)c1	.	2.82µM	.	.	?
O=C(Nc1cccc(C(F)(F)F)c1)c1cccnc1N1CCCC1	.	11µM	.	.	.
CCCN1C(C(=O)c2ccccc2)=C(OC(=O)c2ccc(C)cc2)c2ccccc2S1(=O)=O	/	?	.	.	.
CCN(c1ccccc1)S(=O)(=O)c1cc(C(=O)Nc2ccccc2Cl)ccc1F	.	?	.	.	.
OCC1(O)OC[C@@H](O)[C@H](O)[C@@H]1O (stereo not given in full)	.	/	/	/	/
COc1ccc(C(=O)NOCc2ccccc2)cc1	.	3.2µM	.	.	.
CCNc1ccc(Br)cc(C(=O)/C=C/c2ccc3c(c2)OCO3)c1=O	.	.	.	.	.
